# TLR9-MyD88 block = inhibitors of TLR9-MyD88 association in cells, primary screen, cell-based, CHO, BLA complementation, fluorescence; Toll-like receptor 9 (Homo sapiens) + Myeloid differentiation primary response protein …; CCF4 FRET ratio; inhibition, % at 4.98 µM; 340,000 compounds, 0.21% hits;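 active means inhibition above the mean over all tested compounds plus 3 SD, cut at about 21% in these data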;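 further: 0% = DMSO only wells and 100% = clavulanate BLA inhibitor control wells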
# HTR2A ag = mouse Htr2a agonists via beta-arrestin recruitment, primary screen, cell-based, luminescence. 5-hydroxytryptamine receptor 2A (Mus musculus), P35363. CHO-K1 mHTR2A beta-arrestin complementation; percent of 30 µM serotonin response. activation, % at 7.6 µM. 360,000 compounds, 0.66% hits;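 active means activation above a run cutoff, the mean activation of all tested compounds plus 3 SD, cut at about 14% in these data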;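 further: 0% = plate median of compound wells and 100% = 30 µM serotonin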
# NOD2-RIPK2 inh = NOD2-RIPK2 binding disruptors in cells, primary screen, fluorescence, CHO cells, BLA complementation; Receptor-interacting serine/threonine-protein kinase 2 (Homo sapiens), O43353; CCF4 ratio; inhibition, % at 4.98 µM; 360,000 compounds, 0.38% hits; AID 624267, 2012; in the data active means inhibition above about 21%;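 further: 0% = vehicle only and 100% = reference blocker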
# Target sequence (O43353 whole entry, looked up): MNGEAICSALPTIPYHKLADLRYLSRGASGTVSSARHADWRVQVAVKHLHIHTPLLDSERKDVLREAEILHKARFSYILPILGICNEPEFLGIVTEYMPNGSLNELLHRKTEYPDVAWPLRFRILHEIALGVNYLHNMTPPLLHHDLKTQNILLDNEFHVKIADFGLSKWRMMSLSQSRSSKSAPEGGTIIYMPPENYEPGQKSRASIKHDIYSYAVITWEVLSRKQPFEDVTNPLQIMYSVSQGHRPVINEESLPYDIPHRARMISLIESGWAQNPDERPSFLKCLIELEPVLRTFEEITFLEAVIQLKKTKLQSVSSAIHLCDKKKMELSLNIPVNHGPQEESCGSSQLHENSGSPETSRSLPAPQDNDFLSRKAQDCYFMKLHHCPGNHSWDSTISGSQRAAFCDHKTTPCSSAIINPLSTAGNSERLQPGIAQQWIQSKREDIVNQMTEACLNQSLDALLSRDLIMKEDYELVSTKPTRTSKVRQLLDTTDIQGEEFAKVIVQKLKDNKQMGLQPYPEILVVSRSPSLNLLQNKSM
# ANO1 block = TMEM16A chloride channel inhibitors, primary screen, cell-based, HTS | normalized B-score (activity score, 25-100; higher = stronger inhibition) at 10 µM | Anoctamin-1 (Mus musculus), Q8BHY3 | 310,000 compounds, 1.2% hits | HEK293 TMEM16A/YFP iodide influx fluorescence, ionomycin;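 active means ratio plate-corrected score three or more library SD toward inhibition, starting fluorescence score within five deviations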;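 further: score derived from kinetic fluorescence span divided by baseline fluorescence per well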
# TLR4 MyD88 comp = inhibitors of TLR4-MyD88 association in cells, primary screen, cell-based, HeLa CL3-4, BLA complementation, FRET ratio. Toll-like receptor 4 (Homo sapiens) + Myeloid differentiation primary response protein …. HeLa CL3-4 TLR4/MyD88 BLA complementation. inhibition, % at 8.4 µM. 200,000 compounds, 0.18% hits. AID 861, 2007; in the data active means inhibition above about 25%;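 further: 0% = vehicle and 100% = reference inhibitor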
# ANO1 activ = TMEM16A chloride channel activators or potentiators, primary screen, cell-based, HTS; B-score at 10 µM; AID 623877, 2012; 340,000 compounds, 0.3% hits; HEK293 TMEM16A/YFP-H148Q/I152L, iodide quench fluorescence; active compounds read low; Anoctamin-1 (Mus musculus), Q8BHY3;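 active means fluorescence-ratio B-score plate-corrected deviation score at least 3 library SD below zero, with starting fluorescence score within 5 deviations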;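 further: channel opened by trigger with iodide after compound preincubation; score built on the fluorescence ratio of max minus min over baseline; more negative score means more quench and so TMEM16A activation or potentiation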
# Starred values were filed as active, the others as inactive; i = inactive; . = no result given. Sampled rows, rich in hits. Any-hit rate of the full collection: about 2.4%.
SMILES,TLR9-MyD88 block,HTR2A ag,NOD2-RIPK2 inh,ANO1 block,TLR4 MyD88 comp,ANO1 activ
O=C(c1ccc(COc2ccc(Cl)cc2)o1)N1CCN(Cc2ccc3c(c2)OCO3)CC1,0,5,-4,25*,7,i
Cc1ccc(C2(c3ccc(C)cc3)CC2C(=O)Nc2ccc([N+](=O)[O-])cc2O)cc1 (configuration not stated),-5,-10,-10,100*,-1,i
CCN(CC)S(=O)(=O)c1cc(NC(=O)c2ccc(-n3cncn3)c([N+](=O)[O-])c2)ccc1C,9,0,-1,100*,.,i
CN(C)S(=O)(=O)c1ccc(NC(=O)Cn2c(-c3ccccc3)noc2=O)cc1,-3,0,2,i,-3,i
Cc1ccc(-c2csc(=Nc3cccnc3)n2CCCn2ccnc2)cc1C,0,-2,-4,25*,-21,i
CN(C)CCCN(C(=O)c1ccc2c(c1)CCCC2)c1nc2cc3c(cc2s1)OCO3,2,-8,8,i,.,i
CCOc1ccc(S(=O)(=O)Nc2cccc(Cl)c2)cc1,7,-5,-8,i,-10,i
Cc1nc2ccc(NC(=O)c3cc([N+](=O)[O-])cc([N+](=O)[O-])c3Cl)cc2s1,-9,2,4,i,3,-5.7*
O=[N+]([O-])c1ccc(/C=N/n2cn[nH]c2=S)cc1,-8,8,-5,i,.,i
CCCCCC(=O)Nc1ccc(N2CCN(C(=O)CCC)CC2)cc1,-4,2,8,100*,8,i
COC(=O)c1oc2nc(C)cc(C)c2c1N,-7,-1,-72,i,-16,i
Cc1ccc(S(=O)(=O)Nc2nc3ccccc3nc2N2CCOCC2)cc1,-1,2,-11,.,.,i
COc1ccc(OC)c(C2=Nn3c(nnc3-c3cccc(OC(C)C)c3)SC2)c1,4,3,-3,i,-13,-5*
CN1C(=O)Cc2cc(S(=O)(=O)N3CCN(c4cccc(Cl)c4)CC3)ccc21,2,3,-9,i,.,i
COc1ccc2cc(-c3ccccc3)c(=O)oc2c1,-4,10,-8,i,.,i
Cc1csc(NC(=O)CSc2nc3ccccc3s2)n1,4,1,-11,i,3,i
CC(=O)c1ccc(Sc2ccccn2)c([N+](=O)[O-])c1,.,3,-5,i,.,i
CCOc1cc(/C=C2\N=C(SCC)SC2=O)cc([N+](=O)[O-])c1OC(C)=O,-2,-3,-10,100*,14,i
CC1=NOC(=O)/C1=C\c1ccc(-c2ccc(Cl)c(C(=O)O)c2)o1,-3,1,-5,.,4,i
CC(C)NC(=S)NC(=O)c1ccc(-c2ccccc2)cc1,5,-3,4,i,-13,i
O=C(Nc1ccccc1OC(F)F)C1CCCN1C(=O)c1cccs1 (configuration not stated),-3,-3,-18,i,-16,i
CC(Sc1nc(N)cc(=O)[nH]1)C(=O)NC1CCCCC1 (configuration not stated),0,1,-5,i,0,-9.7*
CC(C)CCN1CCN(Cc2ccc(C#CC(C)(C)O)s2)CC1CCO (configuration not stated),-5,1,-3,i,13,-8.5*
CCn1cnc2sc(C(=O)N3CCN(c4ccc(OC)cc4)CC3)c(C)c2c1=O,-3,-2,-6,i,-3,i
CCOc1cc(O)c(-c2[nH]ncc2-c2nc(C)cs2)cc1CC,-13,1,-14,25*,.,i
